# Screens (PubChem BioAssay)
# In the library only some 7% were active in any assay of this set; here they are far more common.
# rCAG binder = binders of r(CAG) RNA repeats, primary screen, biochemical, fluorescence. inhibition, % at 3 µM. r(CAG) RNA repeat, TO-PRO-1 dye displacement fluorescence. 370,000 tested, 1.3% active;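 active means inhibition above the plate cutoff, the mean of all test compounds on that plate plus 3 SD, cut at about 35% in these data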;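 further: 0% = DMSO alone and 100% = 100 µM mitoxantrone as full dye displacement; higher means more dye released from RNA so lower well fluorescence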
# AHR activator = AHR activators, primary screen, cell-based, luminescence, luciferase reporter, human; 320,000 tested, 2.5% active; AID 2796, 2010; activation, % at 5 µM; AHR-responsive luciferase reporter cells; in the data active means activation above about 47%;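 further: 0% = vehicle wells and 100% = reference agonist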
# KLK7 zymogen act = proKLK7 zymogen activators, primary screen, biochemical, fluorescence intensity; Kallikrein-7 (Homo sapiens), P49862; purified proKLK7, EDANS-DABCYL substrate fluorescence; 100% is mature enzyme control, 0% vehicle; activation, % at 7 µM; 370,000 tested, 0.9% active; AID 652039, 2013;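 active means activation above the mean of all tested compounds plus 3 SD, computed per campaign excluding outliers beyond control limits, cut at about 13% in these data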
# ADAM17 inh = ADAM17 inhibitors, primary screen, biochemical, QFRET; Disintegrin and metalloproteinase domain-containing protein 17 (Homo sapiens), P78536; recombinant ADAM17, EDANS/DABCYL FRET peptide cleavage; inhibition, % at 6.95 µM; 370,000 tested, 0.83% active; AID 720648, 2013;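 active means inhibition above the mean of compounds lying between control limits plus 3 SD, set per campaign, cut at about 8.5% in these data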;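 further: 0% = DMSO-only wells as the low control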
# NR3A LBD binder = binders of NR3A ligand-binding domain, primary screen, biophysical, differential scanning fluorimetry, uHTS. NR3A LBD differential scanning fluorimetry, Tm shift; 0% = protein alone, 100% = glycine-bound protein. 340,000 tested, 2.5% active. Glutamate receptor ionotropic, NMDA 3A (GRIN3A) ligand-binding domain. Tm shift relative to glycine control, % at 25 µM. AID 1259313, 2017;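 active means melting temperature shift of at least 10% of the positive control shift, at one fixed dose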
# ADAM10 inh = human ADAM10 inhibitors, primary screen, biochemical, QFRET, HTS | Disintegrin and metalloproteinase domain-containing protein 10 (Homo sapiens), O14672 | recombinant ADAM10, EDANS/DABCYL FRET peptide cleavage, 3 h | inhibition, % at 7 µM | 370,000 tested, 0.62% active;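 active means inhibition above a per-campaign cutoff equal to the mean of compounds falling between control-based bounds plus 3 SD, cut at about 20% in these data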;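 further: 0% = DMSO wells while the 100% control is not disclosed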
# rCAG binder conf = small molecules binding CAG repeat RNA – biochemical, fluorescence, confirmation; r(CAG) RNA repeat, TO-PRO-1 dye displacement fluorescence; shares compounds with rCAG binder; 4,300 tested, 70% active; inhibition, % at 3 µM;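 active means inhibition above a per-plate cutoff, the mean inhibition of sample wells plus 3 SD, cut at about 35% in these data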;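 further: loss of TO-PRO-1 fluorescence as compound displaces dye from 1x1 AA loop RNA; 0% = DMSO only wells and 100% = 100 µM mitoxantrone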
# DNA CAG counter = displacement of TO-PRO-1 from CAG DNA duplex, counter-screen for rCAG RNA repeat binder project, biochemical, fluorescence, TO-PRO-1 dye, d(CAG) DNA oligo | shares compounds with rCAG binder | d(CAG) DNA oligo TO-PRO-1 dye displacement | inhibition, % at 3 µM | 4,300 tested, 94% active | AID 652068, 2013;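 active means inhibition above its plate's cutoff, the mean test-well inhibition plus 3 SD, cut at about 4.8% in these data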;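 further: 0% = DNA dye mix with DMSO and 100% = 100 µM mitoxantrone; hits displace the dye from DNA and so lower well fluorescence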
# DNA CAG DR = inhibitors of DNA CAG/GTC TO-PRO-1 complex, dose response, counter-screen for rCAG RNA repeat binder project, biochemical, fluorescence, TO-PRO-1 dye; shares compounds with rCAG binder; DNA CAG/GTC duplex TO-PRO-1 dye displacement fluorescence; IC50, µM; 250 tested, 20% active; AID 686960, 2013; in the data active means IC50 below about 10 µM
# Numbers without * were called inactive; . = not tested or not shown.
SMILES,rCAG binder,AHR activator,KLK7 zymogen act,ADAM17 inh,NR3A LBD binder,ADAM10 inh,rCAG binder conf,DNA CAG counter,others
N#CC(C(=S)Nc1ccccc1)c1nc2ccccc2[nH]1 (stereo not given),65*,73*,0,-2,31*,-1,46*,16*,
COC(=O)[C@]12C[C@H](CC(=O)NCc3ccc(C)o3)C(=O)N(Cc3ccco3)C1=C[C@H](C(C)(C)C)O[C@@H]2C,3,.,0,-2,.,2,.,.,
O=C(Nc1ccccc1O)c1c(O)c2c([nH]c1=O)CCCC2,44*,57*,0,1,14*,0,40*,27*,
COCCN1Cc2cc(C(=O)OC)c3c(c2C1=O)c1cc(OC)ccc1n3C(=O)c1ccccc1,8,.,2,-10,.,-21,.,.,
Cn1c(SCc2cccc(F)c2)nnc1-c1ccncc1,5,0,0,-4,-1,-10,.,.,
CC(/C=C1\SC(=S)N(NC(=O)c2ccc(C)cc2)C1=O)=C\c1ccccc1,.,0,.,.,3,.,.,.,
CC(C)S(=O)(=O)c1nsc2nc(=O)c(/C=C3\C=Nc4ccccc43)c(N)n12,88*,3,1,0,23*,-11,85*,55*,
COc1ccc(-c2nnc(SCC(=O)Nc3ccc(C(=O)O)cc3)n2-c2ccc(Cl)cc2)cc1,46*,.,0,2,-4,1,50*,15*,
O=C(O)Cc1ccc(N2N=C(c3ccccc3)CC2=O)cc1,68*,.,0,-1,.,-6,22,6.0*,
O=C(NC1CCCCN(Cc2ccc(Cl)cc2)C1=O)C1C2CC3CC(C2)CC1C3 (stereo not given),7,.,0,-7,.,-1,.,.,
COc1ccc(Oc2ccc(C(F)(F)F)cc2NC(=O)CC(CC(=O)O)c2ccccc2)cc1 (stereo not given),46*,2,0,-2,-1,-1,42*,8.0*,
CN(Cc1ccccc1)C(=O)c1cccc(NC(=O)Cc2ccc(NC(=O)C3CCCN(S(=O)(=O)c4cccc([N+](=O)[O-])c4)C3)cc2)c1 (stereo not given),18,.,0,1,.,-2,.,.,
O=C(CCn1nnc(-c2cccs2)n1)NCc1ccco1,0,.,0,0,.,-1,.,.,
Cc1cc(C)c2nc(NNC(=O)c3ccc(S(=O)(=O)N4CCc5ccccc5C4)cc3)sc2c1,61*,29,-1,7,5,14,50*,26*,
